Assay outcomes deposited in PubChem by National Center for Advancing Translational Sciences (NCATS).
TDP1 cell noCPT = qHTS for Inhibitors of human tyrosyl-DNA phosphodiesterase 1 (TDP1): qHTS in cells in absence of CPT; Potency, µM (titrated, usually from 46.2 µM), for inactives: at the top dose activity change, negative = growth inhibition, actives largely listed as inhibitors; hit rate 15% among 420,000; DT40 Tdp1-/- hTDP1 cells, no CPT, ATP luminescence, 48 h; also: nearly all actives have a fitted effect of over 55% in size
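Chicken DT40 Tdp1-/- cells stably complemented with human TDP1 were seeded at 400 cells/well with DMSO in place of 20 nM camptothecin. After compound pinning, cells grew at least 48 hr at 37 °C; viability read by CellTiter-Glo luminescence.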
Gal4-VP16 FLuc = counter-screen for ROR gamma inhibitors: Gal4-VP16 reporter | Drosophila S2 Gal4-VP16 UAS-luciferase, luminescence, 20 h | hit rate 3.5% among 310,000 | AID 2546 | Potency, µM (highest dose often 53.6 µM), for inactives: top-dose activity, negative = inhibition, most hits filed as inhibitors;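 also: Gal4-VP16 expression switched on by copper sulfate through the metallothionein promoter; nearly all actives have a fitted effect of over 50% in size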
RORgamma inh = inhibitors of mouse ROR gamma transcriptional activity. hit rate 5.4% among 310,000. Drosophila S2 Gal4-RORgamma UAS-luciferase reporter, 20 h. Potency, µM (highest dose often 53.6 µM), inactives show top-dose activity change, negative = inhibition, most hits filed as inhibitors; also: nearly all actives have a fitted effect of over 60% in size
Target sequence (P51450 whole entry, looked up, the tested form may be a part): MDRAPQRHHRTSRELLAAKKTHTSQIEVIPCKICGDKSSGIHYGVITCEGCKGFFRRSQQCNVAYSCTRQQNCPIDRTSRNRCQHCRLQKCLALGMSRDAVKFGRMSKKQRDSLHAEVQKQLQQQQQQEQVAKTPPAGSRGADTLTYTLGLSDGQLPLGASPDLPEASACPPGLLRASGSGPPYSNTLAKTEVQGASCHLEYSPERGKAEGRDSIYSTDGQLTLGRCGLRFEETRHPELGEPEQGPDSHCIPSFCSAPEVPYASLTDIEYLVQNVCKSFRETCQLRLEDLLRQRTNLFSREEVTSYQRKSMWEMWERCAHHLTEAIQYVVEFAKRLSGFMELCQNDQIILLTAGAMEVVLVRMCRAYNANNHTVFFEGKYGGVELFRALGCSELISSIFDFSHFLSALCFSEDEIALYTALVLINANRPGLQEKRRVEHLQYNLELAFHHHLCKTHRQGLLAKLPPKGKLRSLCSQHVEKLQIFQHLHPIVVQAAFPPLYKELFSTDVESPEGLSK
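Read-out: Photinus luciferase luminescence; inhibitors lower reporter signal. Insect Schneider cells with Gal4-ROR gamma fusion under metallothionein promoter, UAS reporter; 700 uM final copper sulfate induction, 20 hr, ambient temperature.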
ALOX12 inh = inhibitors of human 12S-lipoxygenase ALOX12. P18054. purified 12hLO, xylenol orange hydroperoxide absorbance. Potency, µM (top dose mostly 108 µM), for the others: at the top dose activity change, negative = inhibition, hits mostly inhibitors. hit rate 1.1% among 580,000
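Purified human 12hLO at 150 nM in 25 mM Hepes, 0.01% Triton X-100, pH 7.0, preincubated 15 min at room temperature with compound. Reaction started with 40 uM arachidonic acid, 30 min at room temperature. Hydroperoxide measured by Fe-xylenol orange, 573/405 nm absorbance ratio.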
TDP1 cell CPT = growth inhibition of DT40 Tdp1-/-;hTDP1 cells with camptothecin (screen for TDP1 inhibitors); chicken DT40 Tdp1-/-;hTDP1 cells + 20 nM CPT, ATP luminescence, 48 h; Potency, µM (top dose mostly 46.2 µM), inactives show at the top dose activity change, negative = growth inhibition, actives largely listed as inhibitors; hit rate 12% among 420,000; AID 686979; also: nearly all actives have a fitted effect of over 55% in size
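Cell growth measured by CellTiter-Glo luminescence after a minimum 48 h, 37 C compound exposure with 20 nM CPT in Tdp1-knockout DT40 cells stably expressing hTDP1, seeded 400/well; qHTS titration format.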
ELG1 DNA repair = ELG1-dependent DNA repair inhibition. hit rate 2.3% among 330,000. HEK293T ELG1-luciferase reporter, luminescence, 16 h; DNA damage induced by 5-fluorouridine. Potency, µM (highest dose often 46.1 µM), without a hit: at the top dose activity change, negative = inhibition, usual class: inhibitors; also: nearly all actives have a fitted effect of over 55% in size
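In this reporter screen, reduction of luminescence relative to DMSO vehicle indicated activity. Compounds and 5-fluorouridine were added together to 2,000 cells per well, incubated for 16 hr at 37 °C, then developed with ONE-Glo.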
* marks the source's active call; other numbers are inactive results; ? = inconclusive; . = no result given; ! = not confirmed by another sample; [ ] = another dose, or the depositor's remark. In the library only some 15% were active in any assay of this set; here they are far more common. Calls follow the shape of the dose curve; as a rule, active = well fitted curve in the direction sought with a large enough effect; inconclusive = small, poorly fitted or top-dose-only effect, or another doubt; inactive = no such curve, though single readings can be large; an effect the other way counts as inactive or inconclusive. % is scaled to controls: 0 for no effect and ±100 for the full control effect; potency is read from the fitted curve at half-maximal effect.

SMILES | TDP1 cell noCPT | Gal4-VP16 FLuc | RORgamma inh | ALOX12 inh | TDP1 cell CPT | ELG1 DNA repair
O=C(NC(=S)NCc1ccccc1)c1ccccc1F | 1.5% | ? | 10µM* | ? | -9.4% | ?
CCOC(=O)c1[nH]c2c(c1Cc1ccccc1)C(=O)CC(c1ccc(Cl)cc1)C2 (centres undefined) | 23.1µM* | . | . | -22.4% | 16.4µM* | .
Brc1ccc(-c2ccc(/C=N/Nc3nncc(-c4ccccc4)n3)o2)cc1 | 18.4µM* | 1.26µM* | 0.891µM* | 0.5% | ? | ?
CCOC(=O)CSc1nc2cc(OCC)ccc2cc1C#N | -24.3% | -0.5% | 7.7% | -20.2% | -21.1% | ?
COc1ccc2nc(COC(=O)c3cccs3)c(C(C)=O)[n+]([O-])c2c1 | -3.2% | -10.1% | 23.9% | 31.6µM* | -8.3% | 7.6%
O=C1/C(=C/c2ccncc2)Oc2cc(OS(=O)(=O)c3ccccc3)ccc21 | 11.6µM* | 3.1% | 4.5% | 0.0% | ? | ?
CCOC(=O)[C@H]1[C@H]2COc3ccc(Cl)cc3[C@@H]2N2C(=O)c3cc(Br)ccc3NC(=O)[C@@]12C | 20.6µM* | . | . | ? | 16.4µM* | -28.3%
COc1ccc(/C=N/NC(=O)c2c(C)nc3ccc(Cl)cn23)cc1OC | 8.2µM* | 4.8% | -3.4% | 15.3% | 11.6µM* | -19.7%
CCn1cc2c3c(cccc31)CN(C(=O)CC(C)(C)C)CC2 | . | . | . | 8.9% | . | .
CCC(=O)NNc1nc2c(C)c(C)ccc2s1 | 8.3% | -28.8% | 7.94µM* | -18.4% | 0.0% | ?
COC[C@H]1CCCN1Cc1nc(C2(O)CCN(C3CCN(C)CC3)CC2)cs1 | . | . | . | -6.3%[176 µM] | . | .
O=C1Nc2cc(C(=O)NCCN3CCCCCC3)ccc2S/C1=C\c1ccccc1 | 11.6µM* | ? | ? | ? | 13µM* | ?
Cc1cc(C)c(NC(=O)CN(C)C(=O)C2CC(=O)N(Cc3ccccc3Cl)C2)c(C)c1 (centres undefined) | . | . | . | 6.0% | . | .
C/C(=N\NC(=O)c1ccccc1O)c1c(O)cc(C)oc1=O | ? | 2.51µM* | 0.891µM* | 27.2% | ? | ?
CC(C(=O)NN)n1nnc(N2CCOCC2)n1 (centres undefined) | -6.4% | 1.1% | 8.9% | ? | 17.2% | 7.3%
COC(=O)c1sc(S(=O)(=O)Nc2ccccc2Br)c(C(=O)OC)c1C | . | . | . | -4.4% | . | .
Cc1ccc(NS(=O)(=O)c2ccc3nc(-c4ccccc4)[nH]c3c2)c(Br)c1 | 23.1µM* | . | . | 0.0% | 14.6µM* | .
COc1ccc(CCNc2ncnc3nc[nH]c23)cc1 | 6.31µM* | . | . | . | 2.82µM* | .
COc1ccc(Nc2cc(-n3ncc(C(C)=O)c3C)nc(C)n2)cc1 | . | . | . | -2.7% | . | .
O=C(NCCCN1CCN(c2ccccc2)CC1)c1nnc(Cc2ccc(F)cc2)o1 | 25.9µM* | . | . | -17.2% | ? | .
NC(=O)c1cn(CC(=O)NCCc2cccc3ccccc23)c2ccccc12 | . | . | . | 4.7% | . | .
O=C(OCc1cccc([N+](=O)[O-])c1)C1CCCN1C(=O)C12CC3CC(CC(C3)C1)C2 (centres undefined) | . | . | . | 7.7% | . | .
CN(C)C(=O)CSc1nnc(-c2cc(-c3cccs3)nc3ccccc23)o1 | 18.4µM* | -12.0% | -13.3% | 19.6% | -45.7% | 11.6µM*
O=C(COc1ccccc1)N(Cc1ccccc1)c1nc(-c2ccccc2)cs1 | ? | -6.4% | -34.4% | 1.7% | -27.0% | -0.4%
Cc1cc(C(=O)NCCCN(C)C)c2ccccc2n1 | 3.4% | -4.4% | -10.4% | ? | -3.5% | 16.3%
SMILES | TDP1 cell noCPT | Gal4-VP16 FLuc | RORgamma inh | ALOX12 inh | TDP1 cell CPT | ELG1 DNA repair
CN(CC(=O)Nc1ccc(F)cc1)C(=O)c1cc(-c2ccco2)nc2ccccc12 | ? | . | . | 14.1µM* | -5.8% | ?
Cc1nc2c3cccnc3nn2c(C)c1CCC(=O)Nc1cccc(Br)c1 | . | . | . | -26.9% | . | .
CN(C)c1ccc(C(=O)OCC(=O)Nc2ccc(N3CCOCC3)cc2)cc1 | -24.3% | 17.1% | 6.3% | -0.3% | -1.5% | 4.6%
CCOc1ccccc1N(C(=O)c1snc(C(N)=O)c1N)C(C(=O)NCc1ccccc1)c1ccc(O)cc1 (centres undefined) | ? | 1.4% | 33.7% | 0.5% | 23.1µM* | -18.8%
O=c1c2ccc(Cl)cc2[nH]c(=S)n1CCCN1CCOCC1 | ? | ? | 7.94µM* | ? | ? | 9.0%
CCC(=O)N1CCc2nn(Cc3ccccc3)c(=O)n2CC1 | . | . | . | 46.9% | . | .
CCOc1ccc(C(=O)C(C)OC(=O)C2CCN(c3ccc(C(F)(F)F)cn3)CC2)cc1 (centres undefined) | 23.1µM* | . | . | -7.4% | 16.4µM* | -16.8%
Cc1cc(-c2ccccc2)n(-c2ccc(C(=O)N3CCN(c4ncccn4)CC3)cc2)n1 | ? | . | ? | -0.3% | ? | 6.51µM*
Cc1ccc(F)cc1S(=O)(=O)N1C[C@@H](C)[C@@](C)(O)C1 | . | . | . | 38.8% | . | .
Cc1ccc(CCNC(=O)c2ccc(CNS(=O)(=O)c3ccccc3)cc2)cc1 | 5.8µM* | . | . | -6.1% | 6.51µM* | .
O=C(CSc1nccn1-c1cccc(Cl)c1)NC1CCCC1 | 20.6µM* | 10.0% | -1.9% | 104.7% | -23.3% | -2.0%
Cc1ccc(S(=O)(=O)NC[C@H]2OC[C@@H](NCc3ccc(S(C)(=O)=O)cc3)[C@@H]2O)cc1 | . | . | . | -16.8% | . | .
CCC1(C)Cc2ccccc2/C(=C/C(=O)N2CCCCC2)N1 (centres undefined) | 20.6µM* | 10.0% | 8.8% | ? | 18.4µM* | 9.9%
O=C(NCCCN1CCOCC1)c1ccc(Sc2cccc(Cl)c2)c([N+](=O)[O-])c1 | 20.6µM* | -7.6% | -7.4% | ? | ? | 10.2%
